According to PubChem BioAssay AID720519 (National Center for Advancing Translational Sciences (NCATS), 2013):
Records with an inconclusive call do not appear. Values without a mark were called inactive. Calls of active or inactive are those of the source. Calls follow the shape of the dose curve; as a rule, active = well fitted activation curve with a large enough effect; inconclusive = small, poorly fitted or top-dose-only effect; inactive = flat fitted curve, though single readings scatter.

Test: qHTS for Inhibitors of Cell Surface uPA Generation: Confirmatory Assay for Cherry-picked Compounds; as to inhibition: 0% is about no effect
Conditions: cell surface uPA activity generation, qHTS confirmation; series mostly up to 115 µM; inhibition: at the top concentration
Method in brief: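 RAW 264.7 cells at 4000/well, incubated overnight, then treated with compounds. After 24 h at 37 C, viability was read by ATPlite luminescence. An increase in signal indicates blocked uPA-dependent LF entry.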
Potency is read from the fitted curve at half-maximal effect.

| Structure (SMILES) | inhibition [%] | Potency |
| --- | --- | --- |
| CN(C)S(=O)(=O)c1cccc(C(=O)OCC(=O)NCc2ccc3c(c2)OCO3)c1 | -1.01 |  |
| CCOC(=O)CC(=O)CSc1nc2c(C)c(C)ccc2cc1C | 0.709 |  |
| Cc1cc(-c2ccccc2)nc(N/N=C/c2ccc(N(C)C)cc2)n1 | -2.59 |  |
| COC(/C=C/Nc1ccc(Cl)cc1)=C(C#N)C#N | -0.118 |  |
| CCN(CC)CC(=O)Nc1sc2c(c1C(=O)c1ccccc1OC)CCC2 |  | 10.4 µM (active) |
| COC(=O)C1C(=O)c2c([nH]c(C(=O)OC3CCCCC3)c2C)CC1C (stereo not drawn) | -0.386 |  |
| COc1ccc(-c2cccc(-c3cc(=O)oc4cc(OC)c(OC)c(OC)c34)c2)cc1 | -2.12 |  |
| COc1cccc(NC(=O)N2C3CCCC2CC(NC(C)=O)C3)c1 (stereo not drawn) | 0.143 |  |
| O=C(NCCCn1ccnc1)C(=O)NCC(c1cccnc1)N1CCN(c2ccc(F)cc2)CC1 (stereo not drawn) | -0.766 |  |
| O=C(NC1CCCC1)c1nc2c(nnn2Cc2ccccc2Cl)c(=O)[nH]1 | -2.2 |  |
| O=C(NNC(=O)c1cccnc1)c1ccncc1 | -1.17 |  |
| COc1ccc(NS(=O)(=O)c2cccc(C(=O)NCc3ccccc3CN3CCCC3)c2)cc1 |  | 7.36 µM (active) |
| CC(=O)COc1ccc2c(-c3cccc([N+](=O)[O-])c3)cc(=O)oc2c1 | -3.16 |  |
| CCC1Nc2ncnc(N3CCCCC3)c2N(Cc2ccc(Cl)cc2)C1=O (stereo not drawn) | -0.906 |  |
| CSc1nc(-c2ccccc2)nc(C(Cl)Cl)n1 | -3.76 |  |
| COC(=O)C1=CN(Cc2ccc(F)cc2)C=C(C(=O)OC)C1c1ccc(O)c(OC)c1 | -0.29 |  |
| COc1ccc(-c2csc(NC(C)c3nc4cc(C(=O)NCCCO)ccc4n3Cc3ccc(C)cc3)n2)cc1 (stereo not drawn) | -1.07 |  |
| CC(C)N1CCc2c(sc(NC(=O)Cc3ccccc3)c2C(N)=O)C1 | -0.422 |  |
| O=C(NCCN1CCOCC1)c1ccccc1Cl | -2.24 |  |

| Structure (SMILES) | inhibition [%] | Potency |
| --- | --- | --- |
| CC1=CC(C)(C)N2C(=O)C3(NCCc4c3[nH]c3ccccc43)c3cc(C)cc1c32 (stereo not drawn) |  | 2.33 µM (active) |
| C/C(=N\NC(=O)c1ccccc1)c1c(C)[nH]n(-c2ccccc2)c1=O | -3.44 |  |
| COc1ccc(NS(=O)(=O)c2c(C)n(C)c(=O)n(C)c2=O)cc1OC | -3.16 |  |
| COc1ccc(OC)c(S(=O)(=O)N2CCN(Cc3ccccc3)CC2)c1 | -0.0908 |  |
| CCN(CC)S(=O)(=O)c1ccc(NC(=S)Nc2ccc(F)cc2)cc1 | -2 |  |
| COc1ccc(N2CCN(C3CCN(S(=O)(=O)c4ccc(F)cc4)CC3)CC2)cc1 | -1.08 |  |
| Cc1nc(SCc2nc3ccccc3[nH]2)c2oc3cc([N+](=O)[O-])ccc3c2n1 | -3.44 |  |
| Cc1cc(=O)[nH]c(=S)[nH]1 | -1.76 |  |
| Cc1ccccc1NC(=O)N1CCN(c2ncccn2)CC1 | -1.39 |  |
| Cn1nc(C(C)(C)C)c([N+](=O)[O-])c1C(=O)N1CCOCC1 | -1.01 |  |
| CCCN1CCN(C(=O)CCCn2c(C)c3cnn(-c4ccccc4)c(=O)c3c2C)CC1 | -2.47 |  |
| N#CCCN(C(=O)COC(=O)c1ccc2c(c1)NC(=O)CS2)c1ccc2c(c1)OCCO2 | -2.38 |  |
| O=C(CCS(=O)(=O)c1ccc2c(c1)NC(=O)CS2)NCCc1ccc(Cl)cc1 | -0.234 |  |
| CCOC(=O)N1CCN(c2c(NCCCN3CCCCCC3)c(=O)c2=O)CC1 | -2.71 |  |
| O=C(CCc1ccccc1)NNC(=O)c1cccc(F)c1 | -2.32 |  |
| O=C(C[C@@H]1C/C=C\C[C@H](Cc2ccc(F)cc2)C(=O)OC[C@H]2CCCN2C1=O)N[C@H](CO)Cc1ccccc1 | -3.41 |  |
| CCCc1nc2c(=O)n(C)c(=O)[nH]c2n1CCC | 1.04 |  |
| CC(=O)NCCc1cnc[nH]1 | -2.18 |  |
| COc1ccccc1C(=O)Nc1cccc(C(=O)c2ccccc2)c1 | -2.99 |  |
